# Unmarked numbers belong to inactive results. Calls of active or inactive are those of the source. Calls follow the shape of the dose curve; as a rule, active = well fitted curve in the direction sought with a large enough effect in the repeat runs; inconclusive = weak or mixed curves; inactive = flat fitted curve, though single readings scatter.
# Test: qHTS assay to test for compound auto fluorescence at 460 nm (blue) in HepG2 cells (AID 720687)
# Conditions: autofluorescence 405/460 nm, 1 h; series mostly up to 91.3 µM; fluorescence, % of fluorescent control: at the top concentration
# From the text: U.S. Tox21 Program National Center for Advancing Translational Sciences [NCATS] NIH Chemical Genomics Center [NCGC] U.S. Environmental Protection Agency [EPA] National Institutes of Environmental Health Sciences [NIEHS] National Toxicology Program [NTP] U.S. Food and Drug Administration [FDA] Tox21 Assay Overview: Compound auto fluorescence often interferes with screening of the compound library against various biological targets and signaling pathways. Some of these compounds may have fluorophoric properties. Such properties may interfere with the assay outputs resulting in false positives and/or negatives. To decrease such complications and ensure the compound activities are relevant in terms of biological response, the Tox21 10K compound library was screened for auto fluorescence. From the fluorophores used as reporter signals in our screening assays, the auto fluorescence equivalencies of compounds against three fluorophores have been evaluated: Triamterene, Fluorescein and Rose Bengal sodium for blue, green and red fluorescence, respectively. The fluorescence intensities were measured using Excitation/Emission wavelengths at 405/460nm, 485/535nm and 540/590nm for blue, green and red labels, respectively. This assay includes the blue fluorescence data.
# Tox21 Assay Protocol Summary: 2,000 HepG2 cells in 5 uL of culture medium (MEM containing 10% FBS) per well were dispensed into black wall/clear bottom 1536-well plates using a Multidrop Combi Dispenser (ThermoFisher Scientific, Waltham, MA). The assay plates were incubated overnight at 37 C to allow cell attachment to the well bottom, followed by the transfer of 23 nL compound or DMSO vehicle by a pintool work station (Kalypsys , San Diego, CA). After the assay plates were incubated for 1 hr at 37 C and 5% CO2, fluorescence intensities in the assay plates were measured by an Envision (PerkinElmer, Shelton, CT) plate reader using three labels for measuring blue, green and red fluorescence at […] 460, 535 and 590 nm respectively.
# % is scaled to controls: 0 for no effect and ±100 for the full control effect.
SMILES,outcome,"fluorescence, % of fluorescent control [%]"
CC(C)(C)c1cc(Cc2cc(C(C)(C)C)c(O)c(C(C)(C)C)c2)cc(C(C)(C)C)c1O,inactive,–
NCCNCCN,inactive,–
C=CCCCCCCCCC(=O)O,inactive,–
CNC(=S)N(C)C,inactive,–
C=CC[N+](C)(C)CC=C,inactive,–
CNC(=O)Oc1ccc2c(c1)[C@]1(C)CCN(C)[C@@H]1N2C,inactive,–
NC(=S)NNC(N)=S,inactive,–
OCc1cccc(Oc2ccccc2)c1,inactive,–
CCCCCCCC=O,inactive,–
CSc1ccc(Cl)cc1,inactive,–
C[Si]1(C)O[Si](C)(C)O[Si](C)(C)O[Si](C)(C)O1,inactive,–
Nc1ccc(Cl)c(N)c1,inactive,–
CCCCCCCCCCCCCCCCO,inactive,–
CCc1ccccc1CC,inactive,–
O=C(O)CCCCCCCCC(=O)O,inactive,–
O=C(O)Cn1c(=O)n(Cc2ccc(Br)cc2F)c(=O)c2ccc(Cl)cc21,–,-0.121
C=C(C)C(=O)OCC(C)C,inactive,–
Cc1ccc2ncccc2c1,inactive,–
NCCN1CCNCC1,inactive,–
COc1ccc(N)c(C)c1,inactive,–

SMILES,outcome,"fluorescence, % of fluorescent control [%]"
C[C@]12CC[C@@H]3c4ccc(O)cc4CC[C@H]3[C@@H]1C[C@@H](O)[C@@H]2O,inactive,–
CCCCCCCO,inactive,–
CC(=O)OCCOC(C)=O,inactive,–
COc1ccc([N+](=O)[O-])cc1N,inactive,–
O=S(=O)(O)c1ccc(N=Nc2c(O)ccc3cc(S(=O)(=O)O)ccc23)cc1,inactive,–
N[C@H](Cc1c[nH]c2ccccc12)C(=O)O,inactive,–
CC(=O)OCc1ccccc1,inactive,–
CC1(C)OC[C@@H]2O[C@@]3(C(=O)O)OC(C)(C)O[C@H]3[C@@H]2O1,inactive,–
C[C@]12CCC(=O)C=C1CC[C@@H]1[C@@H]2[C@@H](O)C[C@@]2(C)[C@H]1CC[C@]2(O)C(=O)CO,inactive,–
CCO[Si](CCC#N)(OCC)OCC,inactive,–
CC(C)c1cccc(C(C)C)c1,inactive,–
O=C1CCCC1,inactive,–
CC1(C)S[C@@H]2[C@H](NC(=O)COc3ccccc3)C(=O)N2[C@H]1C(=O)O,inactive,–
CN(C)CCOC(=O)COc1ccc(Cl)cc1,inactive,–
CC1(C)NC(=O)NC1=O,inactive,–
O=c1[nH]cnc2[nH]ncc12,inactive,–
COCCCN,inactive,–
CC1(C)CC(N)CC(C)(CN)C1 (stereo not given),inactive,–
COC(=O)CCCC(=O)OC,inactive,–
O=S(=O)(O)c1ccccc1,inactive,–
